{"source": "PubChem BioAssay (NCATS)", "note": "Inconclusive results are not listed. A call without a number means that no potency is given here. Activity calls are given as the source filed them. Calls follow the shape of the dose curve; as a rule, active = well fitted inhibition curve with a large enough effect; inconclusive = small, poorly fitted or top-dose-only effect; inactive = no such curve, though single readings can be large or run the other way. Potency is read from the fitted curve at half-maximal effect.", "data": [{"target": "Retinaldehyde dehydrogenase 3 (Homo sapiens) (UniProt P47895)", "test": "qHTS for Inhibitors of the Aldehyde Dehydrogenase Family (ALDH1A3) Primary screen (AID 2061315)", "conditions": "ALDH inhibition qHTS; series mostly up to 56 µM", "values": [{"smiles": "O=S(=O)(c1ccccc1)N1CCN(c2nc(-c3ccc(Br)cc3)cs2)CC1", "Potency": "inactive"}, {"smiles": "N#Cc1c(-c2cccc(Cl)c2)no[n+]1[O-]", "Potency": "inactive"}, {"smiles": "Cc1cc(-c2nnc3n2CCCC3)c(C)n1-c1ccccc1", "Potency": "inactive"}, {"smiles": "Cc1ccnc(CC(=S)N2CCN(c3cccc(C(F)(F)F)c3)CC2)c1", "Potency": "inactive"}, {"smiles": "CCOc1ccc(CCNC(=O)c2cc3c(s2)CCC3)cc1OCC", "Potency": "inactive"}, {"smiles": "O=C(Nc1nc(-c2ccccc2)cs1)c1ccncc1NS(=O)(=O)c1ccc(Cl)cc1", "Potency": "inactive"}, {"smiles": "COc1ccc(C2Nc3ccccc3C(=O)N2CCc2ccc(Cl)cc2Cl)cc1COc1ccc(NC(C)=O)cc1", "note": "(centres undefined)", "Potency": "inactive"}, {"smiles": "CN(C)CCCNc1ccc(NC(=O)c2cccs2)cn1", "Potency": "inactive"}, {"smiles": "COc1cc2ncnc(N(C)Cc3csc(C)n3)c2cc1-c1ccc2c(c1)OCO2", "Potency": "inactive"}, {"smiles": "Cc1cc(-c2nnc3n2CCCCC3)c(C)n1-c1ccc(Cl)c(Cl)c1", "Potency": "inactive"}, {"smiles": "Cc1cnc(-c2ccccc2C2COC2)nc1NCc1ccc(-n2ccnn2)cc1", "Potency": "inactive"}, {"smiles": "COc1ccc(C2Nc3ccccc3C(=O)N2CCc2ccccc2)cc1COc1ccc(NC(C)=O)cc1", "note": "(centres undefined)", "Potency": "inactive"}, {"smiles": "CCCCN(C)C(=O)Cn1nc(-c2ccc(Cl)cc2)ccc1=O", "Potency": "inactive"}, {"smiles": "Nc1ccccc1OC1=NS(=O)(=O)c2ccccc21", "Potency": "inactive"}, {"smiles": "FC(F)(F)c1ccc(-c2ccc(CNc3nc(-c4ccccc4C(F)(F)F)nc4ccccc34)cc2)cn1", "Potency": "inactive"}, {"smiles": "O=C([C@H](Cc1ccc(O[S+](=O)([O-])c2cccnc2)cc1)N[S+](=O)([O-])c1cccc2cnccc12)N1CCN(c2ccccc2)CC1", "Potency": "inactive"}, {"smiles": "COc1ccc(NC(=O)CN(C)C(=O)c2cc3c(s2)CCC3)cc1", "Potency": "inactive"}, {"smiles": "O=C([C@H](Cc1ccc(O[S+](=O)([O-])c2cccnc2)cc1)N[S+](=O)([O-])c1ccccn1)N1CCN(c2ccccc2)CC1", "Potency": "inactive"}, {"smiles": "COc1ccc(C2=Nn3c(nnc3-c3ccc(OC)cc3)SC2)cc1", "Potency": "inactive"}, {"smiles": "CN(CC(=O)O)c1ncnc2ccc(-c3ccc4c(c3)OCO4)cc12", "Potency": "inactive"}, {"smiles": "CN(C)CCCNC(=O)c1ccc(-c2cnc3c(O)cccc3c2)cc1", "Potency": "inactive"}, {"smiles": "COc1ccc(C2=Nn3c(nnc3-c3cccc(OC)c3OC)SC2)c(OC)c1", "Potency": "inactive"}, {"smiles": "COc1ccc(C2=Nn3c(nnc3-c3cc(OC)ccc3OC)SC2)cc1", "Potency": "inactive"}, {"smiles": "N#Cc1nc(Nc2cccc(Cl)c2)nc(NC2CCCC2)n1", "Potency": "inactive"}, {"smiles": "O=[S+]([O-])(Nc1ccc(-c2nc3ccccc3[nH]2)cc1)c1ccc2c(c1)OCO2", "Potency": "inactive"}, {"smiles": "O=C(Nc1cncc(Cc2ccccc2)c1)c1ccc(-c2cccc([N+](=O)[O-])c2)o1", "Potency": "inactive"}, {"smiles": "CSc1ccc(-c2cnc(N3CCC(C(N)=O)CC3)s2)cc1", "Potency": "inactive"}, {"smiles": "O=C(O)C1CCN(c2ncc(-c3ccc4c(c3)OCCCO4)s2)CC1", "Potency": "447 nM (active)"}, {"smiles": "CCOC(=O)c1ccc(-n2cccc2/C=C2\\NC(=O)NC2=O)cc1", "Potency": "inactive"}, {"smiles": "O=C(NCCCCc1ccccc1)C1CCN(c2nc(-c3ccc(Br)cc3)cs2)CC1", "Potency": "inactive"}, {"smiles": "O=C(CN1C(=O)N/C(=C\\c2cn(-c3cccc(C(=O)O)c3)cn2)C1=O)Nc1ccccc1Cl", "Potency": "inactive"}, {"smiles": "Cc1nc(-c2ccccc2)oc1-c1ccc2ncnc(NCc3ncc[nH]3)c2c1", "Potency": "inactive"}, {"smiles": "FC(F)Oc1ccc(C2=Nn3c(nnc3-c3ccccc3C(F)(F)F)SC2)cc1OCC1CC1", "Potency": "inactive"}, {"smiles": "O=C(Nc1nc(-c2ccccc2)cs1)c1ccncc1NS(=O)(=O)c1ccccc1Cl", "Potency": "inactive"}, {"smiles": "COc1ccc(C2Nc3ccccc3C(=O)N2Cc2ccco2)cc1COc1ccc(NC(C)=O)cc1", "note": "(centres undefined)", "Potency": "inactive"}, {"smiles": "Cc1[nH]c2ccccc2c1C1=C(NCCc2ccc(F)cc2)C(=O)N(C)C1=O", "Potency": "inactive"}, {"smiles": "N#Cc1nc(Nc2ccc3ccccc3c2)nc(NC2CCCC2)n1", "Potency": "inactive"}, {"smiles": "O=C(Nc1nc(-c2ccccc2)cs1)c1ccncc1NS(=O)(=O)c1ccc2ccccc2c1", "Potency": "inactive"}, {"smiles": "CN1CCN(c2ccc(Nc3nn4c(=O)c5ccccc5nc4s3)cc2)CC1", "Potency": "inactive"}]}]}
